Results taken from PubChem BioAssay AID1159580 (chemical genetic matrix, 2015).
Screen size: about 5,500 compounds; about 2,000 (36%) were called active. Not shown: some 18% with an inconclusive outcome. Rule as the data show it: active = normalized growth mostly below about 0.91 (no sharp cut-off); inconclusive = no clear call, values can overlap the other calls; inactive = mostly above about 0.92. The list shows a part of the results.

Experiment: chemical genetic growth profiling, strain panel (AID 1159580);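 also: tested at 20 µM; growth read once vehicle control cultures reached saturation at 30 °C; 1 = growth at the plate median or of vehicle wells; lower values mean less growth of the strain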
Conditions: S. cerevisiae deletion strains, growth OD
[1] = locus YCL061C, strain MRC1, active compounds read low
[2] = locus YHR030C, strain SLT2, active compounds read low
[3] = locus YAL013W, strain DEP1, active compounds read low
[4] = locus YBR229C, strain ROT2, active compounds read low
[5] = locus YDL101C, strain DUN1, active compounds read low
[6] = locus YDR150W, strain NUM1, active compounds read low
[7] = locus YEL061C, strain CIN8, active compounds read low
[8] = locus YGR078C, strain PAC10, active compounds read low
[9] = locus YHR087W, strain rtc3, active compounds read low
[10] = locus YJL187C, strain SWE1, active compounds read low
[11] = locus YJR043C, strain POL32, active compounds read low
[12] = locus YJR075W, strain HOC1, active compounds read low
[13] = locus YKL190W, strain CNB1, active compounds read low
[14] = locus YLR039C, strain RIC1, active compounds read low
[15] = locus YLR058C, strain SHM2 (second series), active compounds read low
[16] = locus YLR085C, strain ARP6, active compounds read low
[17] = locus YLR262C, strain YPT6, active compounds read low
[18] = locus YML094W, strain GIM5, active compounds read low
[19] = locus YMR219W, strain ESC1, active compounds read low
[20] = locus YMR263W, strain SAP30, active compounds read low
[21] = locus YNL153C, strain GIM3, active compounds read low
[22] = locus YNL298W, strain CLA4 (second series), active compounds read low
[23] = locus YNL322C, strain KRE1, active compounds read low
[24] = locus YNR030W, strain Alg12, active compounds read low
[25] = locus YOL006C, strain TOP1, active compounds read low
[26] = locus YPL055C, strain LGE1, active compounds read low
[27] = locus YPL241C, strain CIN2, active compounds read low
[28] = locus YPR135W, strain CTF4, active compounds read low

Measured: normalized growth

O=C(O)c1cc(=O)c2ccccc2o1
inactive: locus YAL021C, strain ccr4, active compounds read low 1.01 | locus YAL026C, strain drs2, active compounds read low 0.984 | locus YAL030W, strain snc1, active compounds read low 0.971 | locus YBL061C, strain skt5, active compounds read low 0.974 | locus YBR009C, strain hhf1, active compounds read low 0.989 | locus YBR023C, strain chs3, active compounds read low 0.982 | locus YBR171W, strain sec66, active compounds read low 0.965 | locus YBR231C, strain swc5, active compounds read low 0.982 | locus YBR279W, strain paf1, active compounds read low 0.981 | locus YCL011C, strain gbp2, active compounds read low 0.988 | locus YCL016C, strain dcc1, active compounds read low 0.995 | [1] 0.979 | locus YCL069W, strain vba3, active compounds read low 0.99 | locus YCR088W, strain abp1, active compounds read low 0.973 | locus YDL005C, strain med2, active compounds read low 0.967 | locus YDL040C, strain nat1, active compounds read low 0.98 | locus YDR001C, strain nth1, active compounds read low 0.972 | locus YDR069C, strain doa4, active compounds read low 0.966 | locus YDR137W, strain rgp1, active compounds read low 0.971 | locus YDR159W, strain sac3, active compounds read low 1 | locus YDR195W, strain ref2 0.916 | locus YDR297W, strain sur2, active compounds read low 0.983 | locus YDR334W, strain swr1, active compounds read low 0.976 | locus YDR335W, strain msn5, active compounds read low 0.986 | locus YDR392W, strain spt3, active compounds read low 1.02 | locus YEL003W, strain gim4, active compounds read low 0.983 | locus YEL037C, strain rad23, active compounds read low 0.973 | locus YEL061C, strain CIN8 (second series), active compounds read low 0.97 | locus YER015W, strain faa2, active compounds read low 0.99 | locus YER016W, strain bim1, active compounds read low 0.984 | locus YER111C, strain swi4, active compounds read low 0.972 | locus YER155C, strain BEM2 (second series), active compounds read low 0.936 | locus YFR010W, strain ubp6, active compounds read low 0.976 | locus YGL167C, strain pmr1, active compounds read low 0.973 | locus YGL173C, strain kem1, active compounds read low 0.975 | locus YGL227W, strain vid30, active compounds read low 0.968 | locus YGL240W, strain doc1, active compounds read low 0.96 | locus YGL253W, strain hxk2, active compounds read low 0.992 | locus YHR013C, strain ard1, active compounds read low 0.978 | locus YHR027C, strain rpn1, active compounds read low 0.977 | [2] 1.03 | locus YHR079C, strain IRE1, active compounds read low 1.02 | locus YHR142W, strain chs7, active compounds read low 0.983 | locus YJL092W, strain hpr5, active compounds read low 0.98 | locus YJL095W, strain BCK1 (second series), active compounds read low 0.97 | locus YJL095W, strain BCK1, active compounds read low 1.03 | locus YJL115W, strain asf1, active compounds read low 0.979 | locus YJL129C, strain trk1, active compounds read low 0.95 | locus YJL154C, strain vps35, active compounds read low 0.952 | locus YJL164C, strain tpk1, active compounds read low 0.98 | locus YJL166W, strain qcr8, active compounds read low 0.97 | locus YJR066W, strain TOR1, active compounds read low 0.956 | locus YKL160W, strain elf1, active compounds read low 0.987 | locus YKR026C, strain gcn3, active compounds read low 0.971 | locus YKR091W, strain srl3, active compounds read low 0.972 | locus YLL001W, strain dnm1, active compounds read low 0.957 | locus YLL026W, active compounds read low 0.969 | locus YLL041C, strain sdh2, active compounds read low 0.972 | locus YLR027C, strain aat2, active compounds read low 0.979 | locus YLR113W, strain HOG1, active compounds read low 1.05 | locus YLR221C, strain rsa3, active compounds read low 1 | locus YLR258W, strain gsy2, active compounds read low 0.985 | locus YLR262C, strain YPT6 (second series), active compounds read low 0.986 | locus YLR320W, strain mms22, active compounds read low 0.991 | locus YLR342W, strain FKS1, active compounds read low 0.983 | locus YLR357W, strain rsc2, active compounds read low 0.975 | locus YLR370C, strain arc18, active compounds read low 0.974 | locus YLR384C, strain iki3, active compounds read low 0.976 | locus YML120C, strain ndi1, active compounds read low 0.958 | locus YMR058W, strain fet3, active compounds read low 0.984 | locus YMR125W, strain sto1, active compounds read low 0.95 | locus YMR129W, active compounds read low 0.981 | locus YMR205C, strain PFK2, active compounds read low 0.969 | locus YMR231W, strain pep5, active compounds read low 0.949 | locus YNL071W, strain lat1, active compounds read low 0.988 | locus YNL183C, strain NPR1, active compounds read low 0.949 | locus YNL209W, strain ssb2, active compounds read low 1.03 | locus YNL248C, strain rpa49, active compounds read low 0.968 | locus YNL322C, strain KRE1 (second series), active compounds read low 0.953 | locus YNR049C, strain mso1, active compounds read low 0.982 | locus YOR001W, strain rrp6, active compounds read low 0.983 | locus YOR070C, strain gyp1, active compounds read low 0.985 | locus YOR080W, strain dia2, active compounds read low 0.971 | locus YOR083W, strain WHI5, active compounds read low 0.982 | locus YOR106W, strain vam3, active compounds read low 0.972 | locus YOR231W, strain MKK1, active compounds read low 1.07 | locus YOR265W, strain rbl2, active compounds read low 0.976 | locus YOR270C, strain vph1, active compounds read low 0.962 | locus YOR290C, strain snf2, active compounds read low 1 | locus YPL051W, strain arl3, active compounds read low 0.983 | locus YPL078C, strain atp4, active compounds read low 0.975 | locus YPL106C, strain sse1, active compounds read low 0.988 | locus YPL240C, strain hsp82, active compounds read low 0.994 | locus YPL256C, strain CLN2, active compounds read low 1.03

CCOC(=O)c1ccc2oc3ccc(O)cc3c(=O)c2c1
inactive: [3] 0.948 | [4] 0.982 | [5] 0.982 | locus YDL134C, strain PPH21, active compounds read low 1 | [6] 0.973 | [7] 0.97 | [8] 1 | [2] 0.826 | [9] 0.937 | [10] 0.956 | [11] 0.977 | [12] 1.01 | [13] 0.979 | [14] 1 | [15] 0.988 | [16] 0.864 | [17] 0.99 | [18] 0.913 | [19] 1 | [20] 0.949 | locus YMR307W, strain GAS1, active compounds read low 0.814 | [21] 0.973 | [22] 0.956 | [23] 1.01 | [24] 0.939 | [25] 0.945 | [26] 0.88 | [27] 0.908 | [28] 0.872

O=C(O)c1coc2ccccc2c1=O
active: [1] 0.906 | [14] 0.665 | [17] 0.764 | [27] 0.833
inactive: [3] 1 | [4] 0.99 | [5] 0.973 | [6] 0.908 | [7] 1.02 | [8] 0.995 | locus YGR229C, strain SMI1, active compounds read low 0.999 | [2] 0.867 | [9] 0.96 | [10] 0.992 | [11] 1 | [12] 0.897 | [13] 1.01 | [15] 0.995 | [16] 0.853 | [18] 0.96 | [19] 0.964 | [20] 0.978 | [21] 0.982 | [22] 1 | [23] 0.994 | [24] 0.888 | [25] 0.852 | [26] 0.906 | [28] 0.892
